The source made the active and inactive calls.
Legend:
[1] = small molecules captured by biotinylated probe aFSTL3 – biochemical, small-molecule microarray, fluorescence 635/667, stem cell growth factor project, primary screen (AID 1064); details: higher = more signal;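 further: measures binding of the biotinylated anti-FSTL3 antibody to printed compounds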
[2] = binders from COS7 lysate, DM2A8 probe, primary screen, torsin A project, cell lysate, small-molecule microarray, fluorescence 635/667 (AID 1065); details: higher = more signal, COS7 lysate expressing mutant human TOR1A
[3] = small molecules captured by biotinylated probe aFGF2 – biochemical, small-molecule microarray, fluorescence 635/667, stem cell growth factor project, primary screen (AID 1067); details: higher = more signal;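 further: measures binding of biotinylated aFGF2 protein to printed compounds on slides; z-score merges feature fluorescence and signal-to-noise across triplicate slides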
[4] = small molecules captured by biotinylated probe aFGF10 – biochemical, small-molecule microarray, fluorescence 635/667, stem cell growth factor project, primary screen (AID 1071); details: higher = more signal;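 further: score merges 667 nm spot intensity and signal to noise from triplicate slides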
[5] = target: Neurogenic locus notch homolog protein 2 (Homo sapiens) (UniProt Q04721); experiment: small molecules binding Notch2 protein – biochemical, small-molecule microarray, 635 nm fluorescence, stem cell growth factors, primary screen (AID 1073); details: higher = more signal
[6] = target: Pro-neuregulin-1, membrane-bound isoform (Homo sapiens) (UniProt Q02297); experiment: small molecules binding neuregulin-1 protein – biochemical, small-molecule microarray, fluorescence 635/667, psychiatric disease protein project, primary screen (AID 1075); details: NRG1 binding, 635 nm fluorescence, higher = more signal;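 further: score combines 667 nm spot fluorescence with signal to noise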
[7] = test system: Neuregulin-1 EGF-like domain; experiment: small molecules binding NRG1 EGF domain – biochemical, small-molecule microarray, 635 nm fluorescence, primary screen (AID 1081); details: higher = more signal;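 further: binding of the protein to compounds printed on small-molecule microarray slides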
[8] = FRG1 expression reporter modulators in myotubes – cell-based, C2C12 myotubes, firefly/Renilla luciferase, luminescence, FRG1 inhibition for FSHD, primary screen (AID 1084); details: FRG1 promoter luciferase, higher = more signal, called active from +8 up or from −8 down
[9] = small molecules captured by biotinylated probe aFST – biochemical, small-molecule microarray, fluorescence 635/667, stem cell growth factor project, primary screen (AID 1086); details: higher = more signal;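 further: score merges 667 nm fluorescence with signal-to-noise of each printed compound spot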
[10] = binders of probe aHhip on microarray, primary screen, stem cell growth factor project, biochemical, small-molecule microarray, fluorescence 635/667 (AID 1087); details: higher = more signal;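 further: score merges spot fluorescence at 667nm with spot signal to noise ratio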

Neurogenic locus notch homolog protein 2 (Homo sapiens), sequence (Q04721 whole entry, looked up, canonical isoform): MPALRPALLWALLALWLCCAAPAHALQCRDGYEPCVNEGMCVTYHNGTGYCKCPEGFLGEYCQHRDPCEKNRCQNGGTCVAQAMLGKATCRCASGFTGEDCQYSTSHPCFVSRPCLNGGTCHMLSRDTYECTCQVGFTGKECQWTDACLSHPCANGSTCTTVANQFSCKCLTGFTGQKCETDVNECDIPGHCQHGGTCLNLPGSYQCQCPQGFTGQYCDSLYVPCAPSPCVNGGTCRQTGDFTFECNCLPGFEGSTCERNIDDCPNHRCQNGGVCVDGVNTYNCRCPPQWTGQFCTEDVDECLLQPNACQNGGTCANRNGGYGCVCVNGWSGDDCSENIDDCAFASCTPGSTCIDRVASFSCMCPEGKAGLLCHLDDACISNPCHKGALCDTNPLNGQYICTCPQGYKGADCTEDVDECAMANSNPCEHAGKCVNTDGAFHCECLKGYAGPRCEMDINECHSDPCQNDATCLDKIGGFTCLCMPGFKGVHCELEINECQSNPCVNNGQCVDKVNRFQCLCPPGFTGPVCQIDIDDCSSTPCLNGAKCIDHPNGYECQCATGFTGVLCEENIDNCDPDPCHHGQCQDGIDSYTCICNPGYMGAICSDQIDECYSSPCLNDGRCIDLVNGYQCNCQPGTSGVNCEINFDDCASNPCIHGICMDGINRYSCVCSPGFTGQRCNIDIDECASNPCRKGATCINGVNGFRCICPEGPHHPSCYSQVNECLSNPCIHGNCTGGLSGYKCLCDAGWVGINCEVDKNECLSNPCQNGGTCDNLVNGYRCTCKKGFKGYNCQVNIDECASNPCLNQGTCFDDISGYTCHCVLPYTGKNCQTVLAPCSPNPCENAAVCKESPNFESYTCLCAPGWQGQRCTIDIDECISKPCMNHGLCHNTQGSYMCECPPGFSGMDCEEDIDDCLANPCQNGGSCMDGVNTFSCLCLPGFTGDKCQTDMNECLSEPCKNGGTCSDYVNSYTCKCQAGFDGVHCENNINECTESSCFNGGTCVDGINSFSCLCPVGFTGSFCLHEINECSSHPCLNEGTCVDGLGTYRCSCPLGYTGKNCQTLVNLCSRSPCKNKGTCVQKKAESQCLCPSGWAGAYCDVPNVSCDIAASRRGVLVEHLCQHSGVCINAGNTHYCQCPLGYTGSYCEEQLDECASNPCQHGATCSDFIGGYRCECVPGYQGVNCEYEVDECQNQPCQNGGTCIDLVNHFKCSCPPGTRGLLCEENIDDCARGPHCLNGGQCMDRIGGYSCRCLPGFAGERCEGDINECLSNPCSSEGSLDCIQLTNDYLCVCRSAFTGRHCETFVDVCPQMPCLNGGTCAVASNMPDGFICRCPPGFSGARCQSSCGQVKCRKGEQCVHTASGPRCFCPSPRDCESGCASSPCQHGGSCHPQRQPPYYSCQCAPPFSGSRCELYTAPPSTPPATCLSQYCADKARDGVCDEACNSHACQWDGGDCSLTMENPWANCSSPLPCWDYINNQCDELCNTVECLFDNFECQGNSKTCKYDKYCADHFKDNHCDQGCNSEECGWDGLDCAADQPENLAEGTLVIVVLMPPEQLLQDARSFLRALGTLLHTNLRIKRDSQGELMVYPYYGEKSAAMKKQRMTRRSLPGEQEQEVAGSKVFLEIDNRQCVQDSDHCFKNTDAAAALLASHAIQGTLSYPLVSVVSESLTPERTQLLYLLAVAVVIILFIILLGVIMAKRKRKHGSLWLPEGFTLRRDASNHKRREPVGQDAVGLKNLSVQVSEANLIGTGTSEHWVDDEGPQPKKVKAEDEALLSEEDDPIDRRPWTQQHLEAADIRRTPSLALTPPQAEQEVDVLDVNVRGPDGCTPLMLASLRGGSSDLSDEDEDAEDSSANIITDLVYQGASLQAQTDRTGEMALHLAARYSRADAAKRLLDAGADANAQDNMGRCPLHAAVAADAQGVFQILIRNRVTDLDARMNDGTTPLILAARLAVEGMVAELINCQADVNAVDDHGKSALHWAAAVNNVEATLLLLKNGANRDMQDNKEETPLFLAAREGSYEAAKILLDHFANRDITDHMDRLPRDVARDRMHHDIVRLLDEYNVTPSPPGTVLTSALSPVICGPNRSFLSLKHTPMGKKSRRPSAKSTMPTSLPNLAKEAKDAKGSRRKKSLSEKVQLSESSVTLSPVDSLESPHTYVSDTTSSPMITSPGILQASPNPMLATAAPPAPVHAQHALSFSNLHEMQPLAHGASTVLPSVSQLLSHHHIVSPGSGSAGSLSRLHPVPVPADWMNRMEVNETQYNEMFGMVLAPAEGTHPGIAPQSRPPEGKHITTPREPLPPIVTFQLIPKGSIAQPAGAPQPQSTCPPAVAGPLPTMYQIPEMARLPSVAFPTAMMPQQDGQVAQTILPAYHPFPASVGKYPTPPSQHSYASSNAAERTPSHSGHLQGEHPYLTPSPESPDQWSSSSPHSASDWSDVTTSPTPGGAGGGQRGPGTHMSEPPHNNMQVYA
Pro-neuregulin-1, membrane-bound isoform (Homo sapiens), sequence (Q02297 whole entry, looked up, the tested form may be a part, canonical isoform): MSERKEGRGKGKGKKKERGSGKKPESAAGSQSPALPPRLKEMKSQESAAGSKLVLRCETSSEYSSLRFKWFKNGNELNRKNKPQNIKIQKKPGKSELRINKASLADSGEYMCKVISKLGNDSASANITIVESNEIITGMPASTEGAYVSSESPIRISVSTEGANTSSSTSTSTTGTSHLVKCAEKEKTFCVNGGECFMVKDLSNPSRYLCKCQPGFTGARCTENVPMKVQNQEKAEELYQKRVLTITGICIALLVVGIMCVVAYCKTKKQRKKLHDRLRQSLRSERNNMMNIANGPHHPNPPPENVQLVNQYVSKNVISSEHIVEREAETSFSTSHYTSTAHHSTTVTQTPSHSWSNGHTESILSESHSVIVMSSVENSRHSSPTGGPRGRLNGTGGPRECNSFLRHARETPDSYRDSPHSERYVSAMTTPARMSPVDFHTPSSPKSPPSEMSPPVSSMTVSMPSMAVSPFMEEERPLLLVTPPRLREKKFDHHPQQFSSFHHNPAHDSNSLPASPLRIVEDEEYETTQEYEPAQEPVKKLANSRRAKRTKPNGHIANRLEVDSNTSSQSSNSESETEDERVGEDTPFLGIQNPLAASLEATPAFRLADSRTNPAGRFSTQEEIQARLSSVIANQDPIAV

Structure (SMILES)	composite z-score [1]	composite z-score [2]	composite z-score [3]	composite z-score [4]	composite z-score [5]	composite z-score [6]	composite z-score [7]	z-score [8]	composite z-score [9]	composite z-score [10]
COC(=O)[C@@H]1CC[C@H](C)[C@@H](c2ccc(C)cc2)N1C(=O)c1ccc(C=NOC[C@@H](C)[C@H](OCc2ccccc2)C(C)C)cc1	-0.613	0.191	-0.0707	0.41	1.13	0.855	1	-0.229 (inactive)	0.38	0.0373
CCOC(=O)CCN1C(=O)[C@H]2[C@H]3[C@H](O)[C@H](O)CC(=NOCC(C)C)[C@H]3CC[C@H]2C1=O	0.185	0.0849	-0.0232	0.125	-0.131	-0.312	0.176	0.813 (inactive)	0.349	-0.264
Cc1ccc(S(=O)(=O)N[C@H]2COC(=O)CC=C[C@@H](C)COC(=O)CC=C[C@@H]2C)cc1	-0.537	0.604	-0.135	0.0963	-0.094	-0.326	-0.0175	0.999 (inactive)	-0.135	-0.466
CC(C)=CCCC(C)=CCON=C1C[C@@H](O)[C@@H](O)[C@@H]2[C@@H]3C(=O)N(C(C)(C)C)C(=O)[C@@H]3CC[C@H]12	-0.28	-0.0211	0.0122	0.406	0.591	0.0095	0.744	0.132 (inactive)	-0.0538	-0.0994
CC(CCN1CCc2nc(-c3ccccc3)c(-c3ccccc3)cc2C1)=NOC[C@@H](O)[C@H]1O[C@@H]2OC(C)(C)O[C@@H]2[C@H]1O	-0.621	0.59	-0.085	0.455	0.331	0.609	0.676	1.54 (inactive)	0.319	0.0139
CC(C)CON=C1C[C@@H](O)[C@@H](O)[C@@H]2[C@@H]3C(=O)N(C4CCCCC4)C(=O)[C@@H]3CC[C@@H]12	-0.216	1.2	-0.0955	0.0675	-0.0187	1.45	-0.115	-0.0468 (inactive)	-0.0424	-0.0994
CCOC(=O)[C@H](Cc1ccccc1)NC(=O)OC1CC(CCC2CC(CC)=NO2)OC2(CCCC(COC(=O)NCCC(C)C)O2)C1 (stereo not given in full)	-0.436	-0.235	-0.0692	0.354	0.165	0.418	0.86	0.309 (inactive)	-0.0729	-0.218
CCCNC(=O)OC[C@H]1O[C@H](CCON=C(C)CCN2CCc3nc(CC)c(CC)cc3C2)C=C[C@@H]1Oc1ccc(OC)cc1	-0.343	1.59	-0.129	-0.0187	0.0329	0.51	0.428	0.31 (inactive)	-0.0665	0.5
CCOC(=O)[C@H](CC(C)C)NC(=O)CCC1CC(OC(=O)NCCc2ccc(F)cc2)CC2(CCCC(COC(=O)NCCc3ccc(Cl)cc3)O2)O1 (stereo not given in full)	-0.543	1	-0.0267	0.491	0.74	0.0742	1.06	1.57 (inactive)	0.197	0.208
C[C@@H](c1ccccc1)N1C(=O)[C@H]2[C@H]3[C@H](O)[C@H](O)CC(=NO[C@@H]4O[C@H](CO)[C@@H](O)[C@H](O)[C@H]4O)[C@H]3CC[C@H]2C1=O	-0.528	-0.0577	-0.0291	0.303	0.473	0.0437	0.343	-0.412 (inactive)	0.0934	-0.0383
COC(=O)[C@H](C)NC(=O)CCC1CC(OC(=O)NCc2cccc3ccccc23)CC2(CCCC(COC(=O)NCC(c3ccccc3)c3ccccc3)O2)O1 (stereo not given in full)	-0.766	0.233	-0.0092	0.532	1.23	0.917	0.801	2.44 (inactive)	0.157	-0.134
COc1ccc(O[C@H]2C=C[C@@H](c3ccccc3)O[C@@H]2COC(=O)CCC(C)=NO[C@@H]2O[C@H](COC(C)=O)[C@@H](OC(C)=O)[C@H](OC(C)=O)[C@H]2OC(C)=O)cc1	-0.468	0.135	-0.152	0.608	0.424	-0.0533	0.929	1.09 (inactive)	0.247	-0.236

Source: PubChem BioAssay
